HIF activator: HIF pathway transcriptional activators, primary screen, cell-based, U2OS HRE-luciferase, luminescence. U2OS HRE-luciferase reporter; normalized: DMSO 0%, desferrioxamine 100%. activation, % at 7.5 µM (by protocol). 300,000 tested, 0.32% active;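 active means mean activation of at least 10% of the iron chelator positive control signal, with at least half of replicates also reaching 10%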
PfM18AAP inh-1: PfM18AAP inhibitors, malaria aminopeptidase, primary screen, biochemical, QFRET, recombinant enzyme; 290,000 tested, 1.2% active; AID 1822, 2009; inhibition, % at 7.35 µM; M18 aspartyl aminopeptidase (Plasmodium falciparum 3D7); H-Glu-NHMec fluorogenic cleavage;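 active means inhibition above the campaign mean inhibition over all tested compounds plus 3 SD, cut at about 28% in these data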;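 further: 0% = plate median of test compound wells and 100% = 2 mM ZnCl2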
Mot1-301 SUMO: yeast Mot1-301 growth rescue at high temperature, primary screen, SUMOylation pathway inhibitor project, S. cerevisiae, ATP luminescence, 38.5C | 320,000 tested, 1% active | S. cerevisiae Mot1-301 growth rescue; percent above DMSO median, 100 means doubled | growth rescue, % at 18.8 µM;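 active means every valid replicate shows activation above 250% relative to neutral control wells; inactive means the rest, any valid replicate at or below 250%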;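 further: OY570 slx delta 5 strain wells were the positive control but not used for scaling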
ALR inh: inhibitors of human ALR sulfhydryl oxidase, primary screen, biochemical, H2O2 detection, HRP-luminol luminescence, single point. purified ALR, DTT oxidation. inhibition, % (no concentration beside the values). 290,000 tested, 3.8% active;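 active means mean replicate inhibition above about 79%, with every replicate also reaching it, limit read from the data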
Target sequence (P55789 whole entry, looked up): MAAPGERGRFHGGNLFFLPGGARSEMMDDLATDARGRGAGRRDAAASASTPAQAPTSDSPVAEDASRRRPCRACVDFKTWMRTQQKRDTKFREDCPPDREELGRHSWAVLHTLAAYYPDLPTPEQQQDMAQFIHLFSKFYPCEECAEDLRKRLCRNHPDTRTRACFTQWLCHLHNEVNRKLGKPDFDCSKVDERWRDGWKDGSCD
PfM18AAP inh-2: PfM18AAP inhibitors, malaria aminopeptidase, confirmation, biochemical, QFRET, recombinant enzyme, triplicate. 2,400 tested, 28% active. H-Glu-NHMec fluorogenic cleavage. inhibition, % at 7.35 µM. AID 2170, 2009. shares compounds with PfM18AAP inh-1;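 active means mean inhibition over replicate wells above the hit cutoff set for the earlier primary screen, cut at about 29% in these data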;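 further: 0% = median of test compound wells and 100% = 2 mM ZnCl2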
CTSL1 confirm: cathepsin L1 inhibitors, retest, confirmation, counter-screen for PFM18AAP inhibitor project, biochemical, QFRET, triplicate. 2,400 tested, under 10 active. purified cathepsin L1, Z-Leu-Arg-MCA fluorescence. shares compounds with PfM18AAP inh-1. inhibition, % at 5.96 µM;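 active means average inhibition across replicates above the hit cutoff set in the earlier primary screen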;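 further: 0% = median of test compound wells and 100% = Z-Phe-Ala-diazomethylketone 1 µM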
Starred values were filed as active, the others as inactive; / = not tested or not shown. Rows were chosen to be rich in hits. Some 5.3% of all compounds tested hit in one or more screens of this group.

SMILES	HIF activator	PfM18AAP inh-1	Mot1-301 SUMO	ALR inh	PfM18AAP inh-2	CTSL1 confirm
CC1CN(C(=O)CSc2nnc(CNC(=O)c3ccc(S(=O)(=O)N(C)C)cc3)o2)CC(C)O1 (stereo not given)	0	-11	-10	-9	/	/
COc1ccc(N(C)C(=O)C2CCN(S(=O)(=O)c3cccc4nonc34)CC2)c(OC)c1	0	8	-5	-29	/	/
COc1ccc(N(C(=O)CSCC(=O)Nc2cc(C)on2)C(C(=O)NC2CCCCC2)c2ccc(O)c(O)c2)cc1 (stereo not given)	2	61*	-1	85*	48*	1
C/C(=N\Nc1nc2c(s1)CCCC2)c1ccccc1	2	15	80	/	/	/
CC1(C)S[C@@H]2[C@H](NC(=O)COc3ccccc3)C(=O)N2C1C(=O)OCc1cc2ccccc2n1S(=O)(=O)c1ccccc1 (stereo not given in full)	0	-11	-3	0	/	/
O=C(Nn1cnnc1)c1cc2c(s1)CCCCC2	0	53*	-8	35	55*	5
CSc1ccccc1NC(=O)CSc1nnc(Cc2ccccc2)o1	0	0	-13	4	/	/
CCN1CCN(S(=O)(=O)c2ccc(Cl)c(C(=O)NC(C)c3ccccc3Cl)c2)CC1 (stereo not given)	0	/	71	0	/	/
O=C(NC(c1ccc(Cl)cc1)c1c(O)ccc2ccccc12)c1ccccc1 (stereo not given)	/	3	-23	-1	/	/
CC(CNC(=O)Cn1ccc(N)nc1=O)c1ccccc1 (stereo not given)	/	/	17	-3	/	/
Cc1cc(NN)nc(NS(=O)(=O)c2ccccc2Cl)n1	1	39*	/	36	-2	2
CCOC(=O)NC(=O)COC(=O)c1ccc(Sc2ncn[nH]2)c([N+](=O)[O-])c1	0	89*	/	-1	91*	-6
COc1cccc2cc(C(=O)N(Cc3ccccc3)CC3CCCO3)c(=O)oc12 (stereo not given)	1	35*	10	-24	-29	-1
Cc1ccc(N2CCN(S(=O)(=O)c3c(C)noc3C)CC2C)cc1 (stereo not given)	2	4	-14	49	/	/
C/C(=N\Nc1nc(C(=O)O)cs1)c1ccccc1	0	42*	-5	20	-29	-4
Oc1c(C(c2ccccc2)N2CCc3ccccc3C2)sc2ncnn12 (stereo not given)	0	58*	17	43	18	2
Cc1ccc(S(=O)(=O)NC(CC(C)C)C(=O)Nc2nccs2)cc1 (stereo not given)	-1	-2	-19	1	/	/
Cc1ccc(S(=O)(=O)NNC(=S)NC(=O)c2ccc([N+](=O)[O-])cc2)cc1	0	48*	33	93*	-11	9
O=C(Nn1c(O)c(C=C2N=c3ccccc3=N2)sc1=S)c1ccccc1Cl	0	54*	-9	40	-30	-1
COc1cc([N+](=O)[O-])cc2cc(C(=O)NC(C)(C)C)c(=O)oc12	0	2	2	3	/	/
CCCCCOC(=O)Nc1ccc(S(=O)(=O)Nn2cnnc2)cc1	0	46*	5	-1	48*	0
Cc1cc(C(=O)NCCc2ccc(Cl)cc2)no1	1	4	7	1	/	/
O=Nc1ccc(NOC(=O)c2ccccc2Br)cc1	1	9	30	60	/	/
COc1ccc(OC)c(Nc2nc(-c3sc(C)nc3C)cs2)c1	2	9	1	-3	/	/
CC(=O)C1=C(C)Nc2cc(C(F)(F)F)ccc2S1	1	36*	13	/	-4	-1
Cc1c(C(=O)N2CC(C)OC(C)C2)[nH]c2ccc(Br)cc12 (stereo not given)	0	2	-2	-9	/	/
COc1ccccc1CNC(=O)CSc1nnc2ccc(-c3cccnc3)nn12	0	-1	-16	2	/	/
COc1ccc(C(=O)NCC(=O)N/N=C/c2ccco2)cc1OC	-19	44*	-14	/	-54	-6
O=C(Nc1ccccn1)NC1CCCCC1	0	2	-7	4	/	/
Cc1cc(C)nc(SC/C=C/c2ccccc2)n1	-12	34*	-8	-12	-17	-1

Screens (PubChem BioAssay)
